Experimental data published in PubChem BioAssay AID1117263 (The Scripps Research Institute Molecular Screening Center, 2014).
About 300 (13%) of roughly 2,300 compounds were called active. A selection follows. Values without a mark were called inactive.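 How the source made its calls: active means mean inhibition of the replicates above the hit cutoff set in the primary screen (cut at about 17% in these data); inactive means the rest.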

These molecules were tested against Sialate O-acetylesterase (Homo sapiens) (UniProt Q9HAT2) (assay: human SIAE inhibitors, retest, confirmation, biochemical, fluorescence polarization, FP-Rh probe, triplicate (AID 1117263;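 further: 0% = SIAE with DMSO and probe and 100% = probe without SIAE; inhibitors lower polarization as more probe stays unbound to SIAE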)). Details: SIAE FP-Rh activity-based probe, at 9.66 µM, hits give high values.
Sequence of Sialate O-acetylesterase (Homo sapiens) (Q9HAT2 whole entry, looked up): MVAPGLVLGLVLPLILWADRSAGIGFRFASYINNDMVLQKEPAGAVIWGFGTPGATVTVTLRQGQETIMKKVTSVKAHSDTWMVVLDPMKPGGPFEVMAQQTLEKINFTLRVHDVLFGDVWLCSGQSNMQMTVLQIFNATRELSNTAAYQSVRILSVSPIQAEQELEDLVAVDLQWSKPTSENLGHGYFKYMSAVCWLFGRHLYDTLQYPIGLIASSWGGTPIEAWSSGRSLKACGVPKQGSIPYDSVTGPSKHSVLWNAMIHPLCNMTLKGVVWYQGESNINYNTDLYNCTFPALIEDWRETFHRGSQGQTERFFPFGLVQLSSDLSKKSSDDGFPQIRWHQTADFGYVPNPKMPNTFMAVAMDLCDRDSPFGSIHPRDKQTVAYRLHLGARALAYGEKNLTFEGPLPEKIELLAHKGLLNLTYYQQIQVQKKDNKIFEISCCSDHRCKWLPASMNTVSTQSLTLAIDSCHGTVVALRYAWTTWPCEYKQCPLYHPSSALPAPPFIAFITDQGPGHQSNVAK

| Structure (SMILES) | inhibition |
| --- | --- |
| Cc1cccc(C2c3c(n(C)c(=O)n(C)c3=O)N=C3c4ccccc4C(=O)C32)c1 (stereo unspecified) | -3.19% |
| CCOc1ccccc1Nc1ccc(C(=O)O)cc1[N+](=O)[O-] | -0.47% |
| COc1cccc(/C=N/Nc2cc(C)nc(-c3ccccc3O)n2)c1O | -14.6% |
| COc1ccc(Cc2nc3ccc(C(=O)N4CCC(N(C)C)C4)cc3o2)cc1 (stereo unspecified) | -0.71% |
| CC(=O)Nc1ccc(Nc2cc(C)nc(Nc3ccc(NC(C)=O)cc3)n2)cc1 | 4.83% |
| O=C(Nc1cccc(Cc2ccccc2)c1)Nc1ccc2nc([C@@H]3O[C@H](CO)[C@@H](O)[C@H](O)[C@H]3O)[nH]c2c1 | 10.5% |
| CC1CCCCC1NC(=O)/C(C#N)=C/C=C/c1ccccc1[N+](=O)[O-] (stereo unspecified) | -0.36% |
| Cc1nc2cc(NCc3cccs3)ccc2n1C | -2.47% |
| CCCCn1c(N)c(N(CC(C)C)C(=O)CSc2ccc([N+](=O)[O-])cc2)c(=O)[nH]c1=O | 4.78% |
| CCOC(=O)/C(N=Nc1cc(C(=O)O)cc(C(=O)O)c1)=C(\O)CCl | 2.21% |
| CCN(CC)CCCC(C)n1c2nc(=O)[nH]c(=O)c-2nc2cc(Cl)ccc21 (stereo unspecified) | 25.5% (active) |
| CC1(C)C/C(=C(/C#N)C(N)=O)CCO1 | -3.01% |
| COc1cc(/C=N\Nc2nc(-c3cccs3)c(NC(C)=O)s2)ccc1O | 13.2% |
| Oc1ccc(/C=N/N(Cc2ccccc2)c2ccccc2)cc1 | 9.47% |
| COc1ccc2[nH]c(=S)cc(C)c2c1 | -5.42% |
| Cc1cccc(C)c1NC(=O)CN(C)C(=O)CCC(=O)c1ccccc1 | -0.52% |
| CC(C)(O)C#Cc1ccc(C(=O)N2CCC(C(N)=O)(N3CCCCC3)CC2)cc1 | 2.82% |
| Cc1ccc(OCC(=O)Nc2ccc(-c3nnc(-c4ccco4)o3)cc2)cc1 | -15.4% |
| CCC(C)c1ccc(O)c(/C=N/O)c1 (stereo unspecified) | 8.65% |
| S=C(NCCCc1cnc[nH]1)NCCCN(Cc1ccc(Cl)c(Cl)c1)c1ccc(Br)cn1 | 30.6% (active) |
| Cn1cccc1/C=N/NC(=O)CNc1cccc2ccccc12 | 5.62% |
| Oc1ccccc1C1=NN(c2ccccc2)C(c2ccccc2)C1 (stereo unspecified) | 6.69% |
| CC(C)CCNC(=O)C1CCCN(S(=O)(=O)c2ccc(F)cc2)C1 (stereo unspecified) | 1.12% |
| O=C1CC(c2ccccc2)=NN1c1ccc([N+](=O)[O-])cc1 | -0.43% |
| CCOC(=O)C1=C(C)N=C2c3ccccc3C(=O)C2C1c1ccc(Br)cc1 (stereo unspecified) | 7.01% |
| Oc1ccc(CNc2ccccc2O)cc1 | -1.96% |
